Each structure is given as a SMILES string. Activity calls are given as the source filed them. The calls were made as follows: active = hit-call score of the fitted dose curve at least 0.9, where 1 is the maximum; inactive = score below 0.9.

For assay [1], the target named is Bile acid receptor (Homo sapiens) (UniProt Q96RI1). The assay is described as follows: ATG_IR1_CIS: Attagene CIS-FACTORIAL HepG2 Assay for human Nuclear Receptor Subfamily 1 Group H Member 4 (NR1H4), IR1 submotif (AID 2282946). The note with it: IR1 reporter transcription, actives raise or lower the signal. In short, it runs like this:
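Fluorescence of capillary-separated, HpaI-digested RT-PCR reporter products gave IR1-element mRNA induction in HepG2 cells 24 h after dosing. Endogenous transcription factors drove the cis-regulated reporters; activity was fitted bidirectionally against DMSO.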

The nature of assay [2]: ATG_GRE_CIS: Attagene CIS-FACTORIAL HepG2 Assay for human Glucocorticoid Response Elements (GRE) (AID 2282947). Conditions: HepG2 GRE cis-reporter, Attagene multiplex mRNA; actives raise or lower the signal. The gist of the method: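 Read-out: fluorescent reporter-transcript fragments separated by capillary electrophoresis after RT-PCR. Transiently transfected HepG2 cells carrying cis-element-driven reporter units were dosed for 24 h; gain or loss of signal fitted against DMSO control.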

A short description of assay [3]: ATG_ISRE_CIS: Attagene CIS-FACTORIAL HepG2 Assay for human Interferon Regulatory Factor 1 (IRF1) binding to an Interferon-Stimulated Response Element (ISRE) (AID 2282948). Conditions: HepG2 ISRE cis-reporter (Attagene), mRNA transcription readout; actives raise or lower the signal. In short, it runs like this:
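Endogenous transcription factor activity read as reporter transcript abundance via RT-PCR and capillary electrophoresis. HepG2 cells transiently transfected, 24 h chemical exposure. Gain or loss fitted against DMSO baseline.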

Assay [4] in a line: ATG_M_32_CIS: Attagene CIS-FACTORIAL HepG2 Assay for M32 Transcription Factor (Internal Marker) (AID 2282949).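 Also: background control marker of the multiplexed CIS panel rather than a real target.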 Conditions: HepG2 Attagene cis-factorial M32 reporter, mRNA; actives raise or lower the signal. In short, it runs like this:
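Using DMSO as baseline, bidirectional curve fits were applied to reporter mRNA signals. These came from transiently transfected HepG2 cells exposed for 24 h, with RNA analysed by RT-PCR, FAM primer extension, HpaI digestion and CE.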

The nature of assay [5]: ATG_M_06_CIS: Attagene CIS-FACTORIAL HepG2 Assay for M06 Transcription Factor (Internal Marker) (AID 2282950). The note with it: HepG2 Attagene CIS-FACTORIAL M06 internal marker reporter; actives raise or lower the signal. In short, it runs like this: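 One of many multiplexed endpoints: HepG2 reporter mRNA after 24 h dosing, detected by RT-PCR and capillary electrophoresis fluorescence; gain or loss of signal analysed against DMSO.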

Assay [6] deals with Hepatocyte nuclear factor 6 (Homo sapiens) (UniProt Q9UBC0). The assay is described as follows: ATG_HNF6_CIS: Attagene CIS-FACTORIAL HepG2 Assay for human Hepatocyte Nuclear Factor 6 (HNF6) (AID 2282952). The note with it: HepG2 Attagene cis-factorial HNF6 reporter transcription; actives raise or lower the signal. The gist of the method:
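Activity values derive from bidirectional fitting against DMSO of reporter mRNA levels, measured by capillary electrophoresis of labelled RT-PCR products from HepG2 cells exposed 24 h.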

The target of assay [7] is Heat shock factor protein 1 (Homo sapiens) (UniProt Q00613). Kind of assay: ATG_HSE_CIS: Attagene CIS-FACTORIAL HepG2 Assay for human Heat Shock Transcription Factor 1 (HSE) (AID 2282953). The note with it: HepG2 HSE cis-reporter, Attagene RNA transcription; actives raise or lower the signal. The gist of the method: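 Using HepG2 with transfected cis-driven reporter constructs, compound effects on endogenous factor activity are scored as reporter mRNA change at 24 h. Detection: RT-PCR, HpaI digestion, capillary electrophoresis; bidirectional fitting to DMSO.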
Heat shock factor protein 1 (Homo sapiens), sequence (Q00613 whole entry, looked up): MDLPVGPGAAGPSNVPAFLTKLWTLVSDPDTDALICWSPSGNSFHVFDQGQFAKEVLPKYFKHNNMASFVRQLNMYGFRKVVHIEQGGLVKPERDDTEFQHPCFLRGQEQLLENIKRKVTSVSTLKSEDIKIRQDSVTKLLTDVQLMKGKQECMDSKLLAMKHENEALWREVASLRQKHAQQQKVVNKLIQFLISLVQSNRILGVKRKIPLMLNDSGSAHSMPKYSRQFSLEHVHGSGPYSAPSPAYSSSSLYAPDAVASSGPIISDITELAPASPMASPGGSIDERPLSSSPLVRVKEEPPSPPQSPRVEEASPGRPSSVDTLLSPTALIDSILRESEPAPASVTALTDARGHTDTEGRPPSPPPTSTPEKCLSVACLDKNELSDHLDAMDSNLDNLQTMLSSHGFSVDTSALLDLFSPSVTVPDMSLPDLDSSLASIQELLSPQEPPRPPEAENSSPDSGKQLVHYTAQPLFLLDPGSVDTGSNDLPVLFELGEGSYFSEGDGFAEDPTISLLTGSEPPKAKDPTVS

Assay [8] is described as follows: ATG_MRE_CIS: Attagene CIS-FACTORIAL HepG2 Assay for human Metal Responsive Element (MRE) (AID 2282954). Conditions: HepG2 MRE cis-reporter transcription, Attagene multiplex; actives raise or lower the signal. The gist of the method:
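RT-PCR/capillary electrophoresis readout of reporter mRNA, 24 h post-dosing, in HepG2 cells transfected with multiplexed cis-regulated reporter constructs. Gain or loss of signal fitted bidirectionally against DMSO baseline.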

Assay [9] addresses Paired box protein Pax-6 (Homo sapiens) (UniProt P26367). The assay is described as follows: ATG_Pax6_CIS: Attagene CIS-FACTORIAL HepG2 Assay for human Paired Box 6 (PAX6) (AID 2282956). Conditions: HepG2 CIS-FACTORIAL PAX6 reporter transcription, RNA readout; actives raise or lower the signal. In short, it runs like this: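 Read-out is reporter transcript level, measured by RT-PCR with fluorescent primer extension and capillary electrophoresis after 24 h dosing of transfected HepG2 cells. Activity in either direction fitted relative to DMSO control.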

Assay [10] can be described thus: ATG_PXRE_CIS: Attagene CIS-FACTORIAL HepG2 Assay for human Pregnane X Receptor Element (PXRE) (AID 2282957). Conditions: HepG2 Attagene CIS-FACTORIAL PXRE reporter, mRNA; actives raise or lower the signal. The gist of the method:
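Fluorescent capillary electrophoresis of amplified reporter cDNA gave the signal, collected 24 h after dosing HepG2 cells that held transfected cis-element reporter constructs.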

Assay [11] can be described thus: ATG_PPRE_CIS: Attagene CIS-FACTORIAL HepG2 Assay for human Peroxisome Proliferator-activated Response Element (PPRE) (AID 2282958). Conditions: HepG2 PPRE cis-element reporter, Attagene transcription factor profiling; actives raise or lower the signal. In short, it runs like this:
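Multiplexed reporter transcription units under cis-regulatory promoters were transfected into HepG2 cells to capture endogenous factor activity. A 24 h incubation preceded RNA isolation and fluorescent RT-PCR fragment analysis.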

The nature of assay [12]: ATG_RORE_CIS: Attagene CIS-FACTORIAL HepG2 Assay for human RAR-related Orphan Receptor Element (RORE) (AID 2282959). Conditions: HepG2 Attagene cis-factorial RORE reporter, mRNA; actives raise or lower the signal. In short, it runs like this:
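Fluorescence intensity of reporter-specific cDNA fragments, separated by capillary electrophoresis, gives the signal. Source: HepG2 liver cells transiently transfected with cis-element reporters and exposed 24 h; DMSO-normalized bidirectional fit.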

The nature of assay [13]: ATG_Sox_CIS: Attagene CIS-FACTORIAL HepG2 Assay for human SRY-box transcription factor (SOX) (AID 2282960). Conditions: HepG2 Attagene cis-factorial SOX reporter, mRNA; actives raise or lower the signal. In short, it runs like this:
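After 24 h of chemical treatment, transfected HepG2 reporter cells are lysed for total RNA. Transcript levels come from RT-PCR with labelled primer extension and capillary electrophoresis, analysed bidirectionally versus DMSO.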

A short description of assay [14]: ATG_SREBP_CIS: Attagene CIS-FACTORIAL HepG2 Assay for human Sterol Regulatory Element Binding (SREBP) (AID 2282962). The note with it: HepG2 Attagene cis-factorial SREBP reporter, mRNA; actives raise or lower the signal. The gist of the method: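 Endogenous SREBP activity read as cis-element-driven reporter transcript in transiently transfected HepG2, 24 h post-dosing; quantified via RT-PCR plus capillary electrophoresis of fluorescent fragments. Gain or loss of signal fitted relative to DMSO baseline.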

The target of assay [15] is Signal transducer and activator of transcription 3 (Homo sapiens) (UniProt P40763). The assay is described as follows: ATG_STAT3_CIS: Attagene CIS-FACTORIAL HepG2 Assay for human Signal Transducer and Activator of Transcription 3 (STAT3) (AID 2282963). Conditions: HepG2, Attagene cis-factorial STAT3 reporter transcription; actives raise or lower the signal. In short, it runs like this:
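Readout: fluorescent reporter mRNA fragments resolved by capillary electrophoresis. Setup: HepG2 transfected with MRTUs reporting endogenous transcription-factor activity, dosed 24 h. Gain or loss of signal fitted bidirectionally against DMSO control.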

The nature of assay [16]: ATG_TA_CIS: Attagene CIS-FACTORIAL HepG2 Assay for human TA Basal Promoter (AID 2282964). The note with it: HepG2 Attagene CIS-factorial TA basal promoter reporter; actives raise or lower the signal. In short, it runs like this:
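Transient MRTU transfection of HepG2 preceded 24 h compound exposure. Reporter mRNA levels were then read by RT-PCR with capillary electrophoresis, and this background-control endpoint was fitted bidirectionally to DMSO.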

Assay [17] is described as follows: ATG_TCF_b_cat_CIS: Attagene CIS-FACTORIAL HepG2 Assay for human T-Cell-Factor with beta-catenin (TCF/b-cat) (AID 2282965). Conditions: HepG2 TCF/beta-catenin cis-reporter transcription, actives raise or lower the signal. The gist of the method:
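Cells of the HepG2 line carry transiently transfected reporter units whose promoters respond to endogenous factors. Twenty-four hours post-dosing, reporter mRNA induction is measured by fluorescent RT-PCR and capillary electrophoresis, with DMSO as baseline.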

Assay [18] deals with Hypoxia-inducible factor 1-alpha (Homo sapiens) (UniProt Q16665). Kind of assay: ATG_HIF1a_CIS: Attagene CIS-FACTORIAL HepG2 Assay for human Hypoxia Inducible Factor 1 (HIF1A) (AID 2282951). The note with it: HepG2 Attagene cis-factorial HIF1a reporter transcription; actives raise or lower the signal. The gist of the method: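 In this multiplexed cell assay, HepG2 cells bearing transfected cis reporters are dosed for 24 h and reporter mRNA is read by RT-PCR plus capillary electrophoresis; signal increases and decreases are both scored against DMSO.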
Hypoxia-inducible factor 1-alpha (Homo sapiens), sequence (Q16665 whole entry, looked up): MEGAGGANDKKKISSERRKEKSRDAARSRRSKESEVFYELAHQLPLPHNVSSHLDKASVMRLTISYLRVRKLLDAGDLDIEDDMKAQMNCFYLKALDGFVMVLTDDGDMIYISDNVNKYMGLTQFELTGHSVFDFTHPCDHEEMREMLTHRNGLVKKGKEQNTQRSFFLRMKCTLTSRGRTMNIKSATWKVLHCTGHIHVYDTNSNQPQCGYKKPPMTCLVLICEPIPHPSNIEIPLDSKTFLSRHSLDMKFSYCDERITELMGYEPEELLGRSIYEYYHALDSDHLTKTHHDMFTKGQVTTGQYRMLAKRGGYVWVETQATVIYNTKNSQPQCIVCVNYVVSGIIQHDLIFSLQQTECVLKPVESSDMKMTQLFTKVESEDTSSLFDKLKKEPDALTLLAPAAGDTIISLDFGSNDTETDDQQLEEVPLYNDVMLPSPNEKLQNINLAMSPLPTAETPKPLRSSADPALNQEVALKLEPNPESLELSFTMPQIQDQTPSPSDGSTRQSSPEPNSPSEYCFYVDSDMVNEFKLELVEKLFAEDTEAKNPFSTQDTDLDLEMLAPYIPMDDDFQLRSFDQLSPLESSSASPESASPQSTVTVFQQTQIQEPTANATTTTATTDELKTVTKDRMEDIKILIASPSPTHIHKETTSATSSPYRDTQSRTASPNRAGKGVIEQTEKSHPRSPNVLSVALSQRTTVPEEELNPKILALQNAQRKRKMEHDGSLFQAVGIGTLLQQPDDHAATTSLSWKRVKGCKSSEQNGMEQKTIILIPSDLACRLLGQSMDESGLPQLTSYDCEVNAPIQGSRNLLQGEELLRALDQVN

The target of assay [19] is Transcription factor Sp1 (Homo sapiens) (UniProt P08047). The assay is described as follows: ATG_Sp1_CIS: Attagene CIS-FACTORIAL HepG2 Assay for human Specificity Protein 1 (Sp1) (AID 2282961). Conditions: HepG2 Sp1 cis-reporter transcription, actives raise or lower the signal. In short, it runs like this: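 Sp1-driven reporter mRNA, read as capillary electrophoresis fluorescence after RT-PCR, in transiently transfected HepG2 cells dosed for 24 h; signal change in either direction relative to DMSO.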
Transcription factor Sp1 (Homo sapiens), sequence (P08047 whole entry, looked up): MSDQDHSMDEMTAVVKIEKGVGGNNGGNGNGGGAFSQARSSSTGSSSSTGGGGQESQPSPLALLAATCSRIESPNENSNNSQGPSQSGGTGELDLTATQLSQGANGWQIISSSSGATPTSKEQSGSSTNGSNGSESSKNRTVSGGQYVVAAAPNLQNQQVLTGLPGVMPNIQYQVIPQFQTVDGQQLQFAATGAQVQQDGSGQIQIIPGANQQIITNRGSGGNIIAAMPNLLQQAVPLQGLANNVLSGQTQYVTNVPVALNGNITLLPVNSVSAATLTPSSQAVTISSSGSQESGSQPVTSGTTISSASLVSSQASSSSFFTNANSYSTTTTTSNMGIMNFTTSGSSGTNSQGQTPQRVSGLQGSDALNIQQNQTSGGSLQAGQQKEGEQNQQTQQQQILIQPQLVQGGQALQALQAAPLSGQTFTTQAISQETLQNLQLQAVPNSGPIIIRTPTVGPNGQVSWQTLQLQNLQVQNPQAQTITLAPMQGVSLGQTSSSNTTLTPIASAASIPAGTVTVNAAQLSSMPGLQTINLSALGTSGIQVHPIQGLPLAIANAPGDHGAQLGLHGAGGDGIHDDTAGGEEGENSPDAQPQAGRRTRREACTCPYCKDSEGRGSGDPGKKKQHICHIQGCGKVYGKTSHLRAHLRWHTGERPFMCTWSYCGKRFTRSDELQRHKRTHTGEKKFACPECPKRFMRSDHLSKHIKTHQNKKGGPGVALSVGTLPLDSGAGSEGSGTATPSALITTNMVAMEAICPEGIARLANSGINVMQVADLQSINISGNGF

Assay [20] in a line: ATG_PBREM_CIS: Attagene CIS-FACTORIAL HepG2 Assay for human Phenobarbital-responsive Enhancer Module (PBREM) (AID 2282955). The note with it: HepG2 PBREM cis-reporter, Attagene multiplexed transcription; actives raise or lower the signal. In short, it runs like this: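 After a 24 h incubation with test chemical, transfected HepG2 cells yield total RNA; reporter-specific RT-PCR products are fluorescently labelled, HpaI-digested and resolved by capillary electrophoresis against ROX size standards.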

Hepatocyte nuclear factor 6 (Homo sapiens), sequence (Q9UBC0 whole entry, looked up): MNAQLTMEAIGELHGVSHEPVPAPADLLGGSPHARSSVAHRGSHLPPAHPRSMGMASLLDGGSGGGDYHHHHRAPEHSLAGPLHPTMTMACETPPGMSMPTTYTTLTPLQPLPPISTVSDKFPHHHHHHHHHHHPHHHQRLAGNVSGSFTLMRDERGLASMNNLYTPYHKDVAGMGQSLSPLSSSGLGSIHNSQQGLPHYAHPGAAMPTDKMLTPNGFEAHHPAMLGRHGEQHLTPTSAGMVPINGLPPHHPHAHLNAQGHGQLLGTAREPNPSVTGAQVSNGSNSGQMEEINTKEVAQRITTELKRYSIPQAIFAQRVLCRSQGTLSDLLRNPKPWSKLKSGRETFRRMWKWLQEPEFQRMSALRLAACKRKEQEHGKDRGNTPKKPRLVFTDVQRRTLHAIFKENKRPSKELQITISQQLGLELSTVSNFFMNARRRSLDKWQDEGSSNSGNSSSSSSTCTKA
Bile acid receptor (Homo sapiens), sequence (Q96RI1 whole entry, looked up): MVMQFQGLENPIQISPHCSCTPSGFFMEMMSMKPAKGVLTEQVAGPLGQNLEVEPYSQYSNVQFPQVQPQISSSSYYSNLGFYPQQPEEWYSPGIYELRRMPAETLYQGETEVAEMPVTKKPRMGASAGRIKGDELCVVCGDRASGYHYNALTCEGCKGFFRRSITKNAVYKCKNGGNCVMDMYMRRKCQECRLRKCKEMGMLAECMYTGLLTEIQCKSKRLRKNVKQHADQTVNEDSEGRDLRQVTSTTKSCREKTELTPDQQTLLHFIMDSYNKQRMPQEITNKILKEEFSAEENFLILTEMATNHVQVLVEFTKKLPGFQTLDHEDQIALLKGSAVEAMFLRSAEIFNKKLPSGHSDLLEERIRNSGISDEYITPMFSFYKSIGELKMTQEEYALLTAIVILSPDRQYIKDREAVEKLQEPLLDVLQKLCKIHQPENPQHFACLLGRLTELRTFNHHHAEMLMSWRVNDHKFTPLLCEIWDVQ
Paired box protein Pax-6 (Homo sapiens), sequence (P26367 whole entry, looked up): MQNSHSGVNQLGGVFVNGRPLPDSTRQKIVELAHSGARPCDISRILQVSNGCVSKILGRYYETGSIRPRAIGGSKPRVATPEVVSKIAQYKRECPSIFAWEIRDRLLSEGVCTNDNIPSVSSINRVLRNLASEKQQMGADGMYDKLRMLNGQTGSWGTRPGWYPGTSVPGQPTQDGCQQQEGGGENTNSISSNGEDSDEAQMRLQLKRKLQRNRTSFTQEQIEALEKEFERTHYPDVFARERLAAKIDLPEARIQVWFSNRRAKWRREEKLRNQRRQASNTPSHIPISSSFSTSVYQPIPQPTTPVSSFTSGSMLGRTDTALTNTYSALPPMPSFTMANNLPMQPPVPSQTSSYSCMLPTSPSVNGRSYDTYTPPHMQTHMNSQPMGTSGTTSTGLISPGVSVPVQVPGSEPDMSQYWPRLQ
Signal transducer and activator of transcription 3 (Homo sapiens), sequence (P40763 whole entry, looked up, the tested form may be a part): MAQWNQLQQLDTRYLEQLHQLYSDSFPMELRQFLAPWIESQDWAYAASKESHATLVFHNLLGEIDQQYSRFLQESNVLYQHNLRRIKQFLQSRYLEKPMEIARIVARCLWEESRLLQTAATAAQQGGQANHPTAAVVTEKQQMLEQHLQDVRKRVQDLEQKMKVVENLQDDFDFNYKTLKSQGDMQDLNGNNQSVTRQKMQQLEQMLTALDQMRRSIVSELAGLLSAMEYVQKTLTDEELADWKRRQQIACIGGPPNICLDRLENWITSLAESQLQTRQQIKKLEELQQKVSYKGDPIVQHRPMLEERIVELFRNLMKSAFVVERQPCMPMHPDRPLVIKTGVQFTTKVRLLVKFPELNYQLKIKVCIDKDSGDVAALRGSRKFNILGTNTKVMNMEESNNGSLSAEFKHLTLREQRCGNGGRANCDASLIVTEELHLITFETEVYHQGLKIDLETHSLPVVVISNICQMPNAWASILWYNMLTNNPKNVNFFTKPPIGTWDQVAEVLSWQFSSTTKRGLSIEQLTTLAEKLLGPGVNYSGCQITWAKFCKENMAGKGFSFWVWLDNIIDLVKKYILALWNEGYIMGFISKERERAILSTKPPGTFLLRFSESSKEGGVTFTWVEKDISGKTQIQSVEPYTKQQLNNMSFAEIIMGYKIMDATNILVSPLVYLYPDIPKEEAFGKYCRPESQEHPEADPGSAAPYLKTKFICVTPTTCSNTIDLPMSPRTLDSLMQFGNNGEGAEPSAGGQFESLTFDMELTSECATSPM

The AC50 is the midpoint of the concentration-response curve, whichever way the signal moves. Take `CC1C2CC(CC2C2CCCC(O)C2)C1(C)C` (stereo unspecified): the outcome in assay [1], in assay [2], in assay [3], in assay [4], in [5] and in [6] was inactive. In addition, the call in assay [7], in assay [8], in assay [9], in assay [11], in assay [12] and in assay [13] was inactive. The outcome in assay [14], in assay [15], in assay [16] and in [17] was inactive. Moreover, the AC50 in assay [10] is 3.04 µM (active).

Turning to `CCCCCCCCc1ccc(S(=O)(=O)O)cc1`, the AC50 in assay [1] was 175 µM (active); in assay [4], 99.5 µM (active); in assay [5] it was 155 µM (active); in [6], 167 µM (active); in assay [19], 186 µM (active); in assay [14] it was 159 µM (active). Also, the molecule was called inactive in assay [2], in assay [3], in [18], in assay [7], in [8] and in assay [10]. The molecule was classed as inactive in assay [11], in assay [12], in [13], in assay [15], in [16] and in assay [17].

`CSCCC=O`: the molecule was called inactive in assay [1], in [2], in assay [3], in [4], in assay [5] and in [18]. The call in assay [6], in [8], in [20], in assay [9], in [11] and in [12] was inactive. For the same molecule, the result in assay [13], in assay [19], in [14], in assay [15], in assay [16] and in assay [17] was inactive. The AC50 in assay [10] was 10.9 µM (active).

Regarding `CCCCCCC(C)Nc1ccc(Nc2ccccc2)cc1` (stereo unspecified), the outcome in [1], in assay [2], in [3], in [4], in assay [5] and in [6] was inactive. Further, the molecule was classed as inactive in [9], in [11], in assay [12], in [13], in [19] and in assay [14]. For the same molecule, the result in assay [15] and in assay [17] was inactive. Further, the AC50 in assay [7] is 60.8 µM (active); in assay [8] it was 48.9 µM (active); in [10], 1.78 µM (active).

The record behind these values is PubChem BioAssay (EPA / NIEHS).
